Reference: the supplement of paper PMC3334620
Whole data set: some 33,000 sequences, median “E-score (-0.5 to 0.5)” near -0.015, cut for the highest 2% near 0.3. Shown is part of a subset that was picked to be rich in the highest values.

These sequences were tested against T1, Abf1 (UniProt P14164) (assay: PBM E-score (8-mer binding enrichment) (E-score (-0.5 to 0.5)); higher = stronger / more preferred TF binding). Conditions: protein concentration: 200 nM; construct: GST-full length.
T1 sequence: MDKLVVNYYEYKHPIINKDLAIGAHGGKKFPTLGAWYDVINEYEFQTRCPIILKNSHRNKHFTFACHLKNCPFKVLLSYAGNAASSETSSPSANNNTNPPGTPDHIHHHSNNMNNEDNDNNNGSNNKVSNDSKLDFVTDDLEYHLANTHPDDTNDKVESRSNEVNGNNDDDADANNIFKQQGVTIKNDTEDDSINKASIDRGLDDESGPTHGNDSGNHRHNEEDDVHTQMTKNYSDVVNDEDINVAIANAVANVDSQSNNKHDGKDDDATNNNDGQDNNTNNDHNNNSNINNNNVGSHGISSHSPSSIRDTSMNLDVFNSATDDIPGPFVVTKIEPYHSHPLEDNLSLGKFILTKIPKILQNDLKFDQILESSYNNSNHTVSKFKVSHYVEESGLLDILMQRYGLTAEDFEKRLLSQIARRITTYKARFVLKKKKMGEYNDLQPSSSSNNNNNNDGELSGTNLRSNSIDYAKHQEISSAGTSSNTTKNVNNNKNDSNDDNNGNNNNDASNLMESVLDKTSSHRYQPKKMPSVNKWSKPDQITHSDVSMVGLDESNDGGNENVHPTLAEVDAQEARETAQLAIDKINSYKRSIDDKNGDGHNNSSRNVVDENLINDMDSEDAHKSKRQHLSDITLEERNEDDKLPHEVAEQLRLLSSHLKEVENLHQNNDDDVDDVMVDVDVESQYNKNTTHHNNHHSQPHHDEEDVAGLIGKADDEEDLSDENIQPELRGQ
Procedure, shortened: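 The E-score, a modified Wilcoxon-Mann-Whitney statistic, was computed by the Universal PBM Analysis Suite for every ungapped eight-base word pooled with its reverse complement. Scans behind it were normalised with masliner after bound GST-tagged yeast transcription factors were detected with fluorescent anti-GST. The proteins, at about 100-200 nM, had been applied to universal all-10-mer Agilent arrays made double-stranded by primer extension.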

| Sequence | PBM E-score |
| --- | --- |
| AACAGAGA | -0.09 |
| ATGACGAA | 0.319 |
| ATGATGAC | 0.306 |
| TGTGATAA | 0.297 |
| ATGATATG | 0.367 |
| GCACCCTA | -0.149 |
| GACGGGAC | -0.171 |
| AGCTAGGG | -0.309 |
| AGTATCGC | 0.0404 |
| CTTTATCA | 0.313 |
| CAGTAATC | -0.00799 |
| TATTATAA | 0.121 |
| ACGTGACG | 0.201 |
| GCCAGGCA | -0.186 |
| GACACTTA | -0.0374 |
| TACAGGCA | 0.119 |
| CCTACGAG | 0.163 |
| GGTGATAA | 0.404 |
| AGAAACGC | -0.132 |
| AATCACCA | 0.24 |
| ACCGTCAG | 0.0392 |
| ACGTGGAA | 0.118 |

| Sequence | PBM E-score |
| --- | --- |
| AATTTGAC | 0.183 |
| AAGTGATG | 0.314 |
| TCGTACAA | 0.402 |
| AGGCACGG | 0.062 |
| CGCAAACC | -0.124 |
| AGATGACA | 0.316 |
| CAGTGAGC | -0.118 |
| ACGACAAA | 0.369 |
| ATTTCTTA | 0.0563 |
| CTGACATC | -0.0102 |
| AATAACGC | -0.118 |
| GAAGAAAC | -0.133 |
| GCAACTCC | -0.257 |
| GCGTGGCA | -0.0717 |
| AACCGGTC | -0.154 |
| ATTCACGA | 0.235 |
| GTTCTTCA | 0.117 |
| CGCAGATA | 0.0501 |
| CTGACATA | 0.0493 |
| GGAGTGAC | 0.333 |
| ACGGCGCC | 0.184 |
| ATTTTTGC | 0.113 |

| Sequence | PBM E-score |
| --- | --- |
| AGCGTCAA | -0.00287 |
| AGACAAGC | -0.0992 |
| CATGTCAA | 0.105 |
| CGTACTCA | 0.304 |
| ACACAAAC | 0.0247 |
| CATCCTTC | 0.0215 |
| ACAGGTAC | -0.146 |
| CCGAACCG | -0.0651 |
| GTGATCCA | 0.132 |
| ATACGGAT | 0.297 |
| ACTCCCAT | -0.029 |
| ATCATTAG | 0.279 |
| CCGTTTGC | -0.0132 |
| GAATCCCA | -0.00947 |
| GCGTGGAA | -0.105 |
| GGTACAAA | 0.0902 |
| TCGAACGA | 0.236 |
| GCAATTCA | -0.0514 |
| ACCCTAGG | -0.07 |
| CCTACGAA | 0.253 |
| CGTGACAC | 0.252 |
| ACTGACAT | 0.0708 |

| Sequence | PBM E-score |
| --- | --- |
| AATAAATA | 0.32 |
| GTAGGGTA | 0.0591 |
| GCAGACCC | -0.286 |
| ATCCACAC | -0.103 |
| GGAGTGAA | -0.0623 |
| CCTGATCA | 0.112 |
| ACGATATA | 0.289 |
| ATCACCAC | 0.356 |
| CGAGACTC | 0.0667 |
| CTAGTGAA | -0.202 |
| ATTCGTCC | 0.296 |
| ACATGACA | 0.256 |
| ATAATCAT | 0.326 |
| TAGTGTGA | 0.137 |
| AATTCGGA | 0.029 |
| ATGACGAC | 0.265 |
| CGGACGAC | 0.343 |
| AGGTCACG | 0.235 |
| ATGACATC | 0.308 |
| GCGACGCA | 0.196 |
